RGS4-Gao reg = human RGS4-Galphao interaction regulation; P09471; Multiplexed bead flow cytometry, RGS4-Galphao binding; actives lie on both sides; binding response (% of control), % at 10 µM; 220,000 compounds, 0.33% hits; in the data active = binding response below about 49% or above about 150%; inactive = in between;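 note: fluorescent Galphao activated with aluminum fluoride binding bead-coupled RGS4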
Target sequence (P09471 whole entry, looked up): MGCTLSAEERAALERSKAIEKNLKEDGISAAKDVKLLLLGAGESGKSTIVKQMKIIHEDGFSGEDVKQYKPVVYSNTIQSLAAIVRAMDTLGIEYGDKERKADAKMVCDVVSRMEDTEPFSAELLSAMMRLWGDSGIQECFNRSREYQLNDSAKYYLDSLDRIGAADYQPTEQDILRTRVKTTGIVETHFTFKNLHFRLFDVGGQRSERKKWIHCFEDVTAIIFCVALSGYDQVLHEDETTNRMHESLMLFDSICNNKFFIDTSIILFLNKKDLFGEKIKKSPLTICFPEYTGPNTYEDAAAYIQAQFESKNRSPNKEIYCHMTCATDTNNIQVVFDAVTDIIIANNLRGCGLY
RGS16-Gao = modulates binding between human RGS16 and Galphao. O15492+P09471. bead-based flow cytometry RGS16-Galphao binding, fluorescence; actives lie on both sides. binding response (% of control), % at 10 µM. 220,000 compounds, 0.38% hits. AID 1441;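 note: Galphao activated by GDP with aluminum fluoride before binding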
Target sequence (O15492 whole entry, looked up): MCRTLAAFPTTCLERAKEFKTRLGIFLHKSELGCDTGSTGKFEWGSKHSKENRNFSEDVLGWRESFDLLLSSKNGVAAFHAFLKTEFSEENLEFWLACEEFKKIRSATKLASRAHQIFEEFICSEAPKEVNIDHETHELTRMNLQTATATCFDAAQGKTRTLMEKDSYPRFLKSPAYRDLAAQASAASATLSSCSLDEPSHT
Target sequence (P09471 whole entry, looked up): as the sequence (P09471 whole entry, looked up) above
RGS8-Gao = human RGS8-Galphao interaction regulation; response (percent of control binding), % at 10 µM; P09471; 220,000 compounds, 0.34% hits; AID 1423; multiplexed bead flow cytometry, RGS8-Galphao binding; actives lie on both sides; in the data active = response below about 60% or above about 140%; inactive = in between;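 note: Galphao activated as the GDP aluminium fluoride complex binding bead-coupled RGS8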
RGS7-Gao reg = modulates binding of RGS7 to human Galphao; P09471; Multiplexed bead flow cytometry; actives lie on both sides; binding response (% of control), % at 10 µM; 220,000 compounds, 0.35% hits; AID 1439; in the data active = binding response below about 49% or above about 150%; inconclusive = no clear call, values can overlap the other calls; inactive = in between;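 note: fluorescent Galphao held in activated GDP-AlF4 state binding bead-coupled RGS7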
RGS4-Gao HTS = modulates binding between human RGS4 and Galphao; 1,600 compounds, 99% hits; shares compounds with RGS16-Gao; multiplexed bead flow cytometry, RGS–Galpha-o binding; RGS4–Galpha-o binding response, % at 10 µM;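 note: fluorescently labeled Galpha-o bound to GDP with aluminium fluoride binding biotinylated RGS beads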
Avidin counter = biotin-avidin bead binding disruption counter-screen. inhibition, % at 10 µM. streptavidin beads, fluorescein-biotin binding, flow cytometry. shares compounds with RGS16-Gao. 1,700 tested, under 10 active;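 active = inhibition above 50%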;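 note: median green fluorescence of gated singlet beads compared with DMSO control wells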
RGS8-Gao single = RGS8-Galphao interaction regulation, single point confirmation. bead-based flow cytometry RGS8-Galphao binding, fluorescence; actives lie on both sides. binding response (% of control), % at 10 µM. 1,700 compounds, 3% hits. AID 1836. shares compounds with RGS16-Gao; in the data active = binding response below about 72% or above about 130%; inactive = in between;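 note: Galphao activated as GDP AlF4 complex before binding bead RGS8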
RGS7-Gao confirm = confirmation of regulators of human RGS7-Galphao interaction | shares compounds with RGS16-Gao | bead-based flow cytometry RGS7-Galphao binding; actives lie on both sides | response (percent of control binding), % at 10 µM | 1,700 compounds, 7.8% hits; in the data active = response below about 75% or above about 130%; inactive = in between;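 note: fluorescent Galphao activated with GDP and aluminum fluoride binding bead-coupled RGS7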
RGS16-Gao single = confirmation of regulators of human RGS16-Galphao interaction. shares compounds with RGS16-Gao. bead-based flow cytometry, RGS16-Galphao binding; actives lie on both sides. 1,700 compounds, 4% hits. response (% of control binding), % at 10 µM; in the data active = response below about 74% or above about 130%; inactive = in between;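 note: Galphao activated as the GDP aluminium fluoride complex binding bead-coupled RGS16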
RGS4-Gao single = confirmation of regulators of human RGS4-Galphao interaction | shares compounds with RGS16-Gao | RGS4-Galphao binding, multiplexed bead flow cytometry; actives lie on both sides | binding response (% of control), % at 10 µM | 1,700 compounds, 4% hits; in the data active = binding response below about 74% or above about 130%; inactive = in between
RGS19-Gao single = RGS19-Galphao interaction regulation, single point confirmation. AID 1841. 1,700 compounds, 5% hits. shares compounds with RGS16-Gao. response (percent of control binding), % at 10 µM. bead-based flow cytometry RGS19-Galphao binding; actives lie on both sides; in the data active = response below about 50% or above about 160%; inactive = in between
A number is an active result; – = inactive; ? = inconclusive; · = no result given; [ ] = remark or other dose. An excerpt weighted towards active compounds, which were near 0.78% of everything screened. Unless noted, the rule behind the calls is not given here.

SMILES	RGS4-Gao reg	RGS16-Gao	RGS8-Gao	RGS7-Gao reg	Avidin counter	RGS8-Gao single	RGS7-Gao confirm	RGS16-Gao single	RGS4-Gao single	RGS19-Gao single	others
CC(C)N1CCc2c(sc(NC(=O)c3nc4ccccc4s3)c2C(N)=O)C1	–	–	–	–	·	·	·	·	·	·
COc1ccccc1C(CC(=O)Nc1ccc(C)c(C)c1)c1ccc(OC(C)C)cc1 (stereo not drawn)	–	197[activator]	–	–	–	–	–	–	–	–	RGS4-Gao HTS=115
CCC12CN3CCN(CC(C3)/C1=N\NC(=O)Nc1ccccc1)C2	–	–	–	–	·	·	·	·	·	·
O=C(Nc1ccccc1)Nc1snnc1C(=O)Nc1cccc(O)c1	16	12	24	16	–	–	–	–	–	–
CCOc1ccc(NC(=O)N(CCC(C)C)C2CCN(C(C)=O)CC2)cc1	–	–	153[activator]	–	–	–	–	–	–	–	RGS4-Gao HTS=127
Cc1[nH]cnc1CSCCN	–	–	–	–	·	·	·	·	·	·
Cc1ccc(CNc2cnn(C34CC5CC(CC(C5)C3)C4)c(=O)c2Cl)cc1	0.2	5.8	11.1	7.4	–	–	–	–	–	–
C=CCN(c1ccccc1OC)S(=O)(=O)c1cccc(C(=O)OCC(=O)c2c[nH]c3ccccc23)c1	–	–	–	–	·	·	·	·	·	·
CCOC(=O)C(=O)CC(=O)c1ccc2c(c1)OCCO2	–	–	–	–	·	·	·	·	·	·
CC(C)CNC(=O)c1ccc(COc2ccc(Cl)cc2Cl)o1	–	–	60	49	–	–	–	–	–	–	RGS4-Gao HTS=52
CCCC(CCC)C(=O)Nc1ccc2c(c1)N(C(=O)CN1CCN(C)CC1)c1ccccc1CC2	–	253[activator]	–	–	–	–	–	–	–	–	RGS4-Gao HTS=121
Cc1ccc(NC(=O)Nc2cnccn2)cc1Cl	–	–	–	–	·	·	·	·	·	·
Cc1ccc(OCC(=O)N/N=C\c2ccncc2)c(C)c1	–	177[activator]	–	–	·	·	·	·	·	·	RGS4-Gao HTS=106
Cc1nc2ccccc2nc1OCC(=O)Nc1cc(C(F)(F)F)ccc1N1CCOCC1	–	–	–	–	·	·	·	·	·	·
CCSC(C)CC1CC(=O)CC(=O)C1 (stereo not drawn)	·	·	·	·	–	–	–	–	–	–
O=C(CCSCc1cccc(Cl)c1)NC1CCCC1	–	–	–	–	·	·	·	·	·	·
Cc1ccc2cc3cc(C(=O)N4CCN(Cc5ccccc5)CC4)sc3nc2c1	172[activator]	193[activator]	–	162[activator]	–	–	–	–	–	–
CCO[C@H]1OC(C(=O)NCc2nc3ccccc3[nH]2)=C[C@@H](C)[C@@H]1CCCO	–	–	–	–	·	·	·	·	·	·
O=C(CN1CCCCC1)Nc1ccccc1-c1ccccc1	–	–	159[activator]	–	–	–	–	–	–	–	RGS4-Gao HTS=144
O=S(=O)(NCc1ccccc1)c1ccc2c(c1)OCCO2	·	·	·	·	–	–	–	–	–	–
Cc1ccccc1OCC(=O)N(Cc1cccs1)C1CCS(=O)(=O)C1 (stereo not drawn)	–	–	–	–	·	·	·	·	·	·
O=C(NCC(=O)N(Cc1ccccc1)C(C(=O)NC1CCCC1)c1ccco1)c1ccco1 (stereo not drawn)	–	–	–	–	·	·	·	·	·	·
CCOC(=O)c1cccc(NC(=O)CSc2nc3ccccc3c(=O)n2CCOC)c1	22.7	–	9.5	13.2	–	–	–	–	–	–
O=C(CN1C2CCC1CC(NC(=O)NC1CCCCC1)C2)NC1CC1 (stereo not drawn)	–	–	–	–	·	·	·	·	·	·
O=C(CN(Cc1ccccc1C(F)(F)F)C(=O)CNC(=O)c1ccco1)NC1CCCC1	–	–	–	171[activator]	–	–	–	–	–	–	RGS4-Gao HTS=113
SMILES	RGS4-Gao reg	RGS16-Gao	RGS8-Gao	RGS7-Gao reg	Avidin counter	RGS8-Gao single	RGS7-Gao confirm	RGS16-Gao single	RGS4-Gao single	RGS19-Gao single	others
CCc1cccc2c1NC1(CCCC1)CC2C (stereo not drawn)	–	–	–	?	·	·	·	·	·	·
COc1ccc(NC(=O)C2CC(=O)OC2c2ccccc2)cc1 (stereo not drawn)	–	24	–	–	–	–	–	–	–	–	RGS4-Gao HTS=96
c1cc2c(cc1Nc1nc(-c3ccc4c(c3)OCO4)cs1)OCCO2	–	–	–	–	·	·	·	·	·	·
CCc1ccccc1NCC(=O)Nc1ccc(Cl)c(C(F)(F)F)c1	–	20	–	–	–	–	–	–	–	–	RGS4-Gao HTS=94
COc1ccc(Br)cc1S(=O)(=O)n1ccnc1C	–	–	–	–	·	·	·	·	·	·
CCCc1nc2c(o1)CC(CC(C)SCC)CC2=O (stereo not drawn)	-7.5	-7.1	7.4	-1.3	–	–	–	–	–	–
COc1ccc(OC)c(NC(=O)Nc2nnc(N3CCC(C)CC3)s2)c1	40	–	58	43	–	–	–	–	–	–
COc1cc2c(cc1NC(=O)CSc1nnc(Cc3cccs3)n1Cc1ccco1)oc1ccccc12	–	–	–	–	·	·	·	·	·	·
NC(=O)[C@@H]1CCCCNc2c(I)cc([N+](=O)[O-])cc2C(=O)N[C@@H](CCC(=O)O)C(=O)N[C@@H](CO)C(=O)N1	–	–	–	–	·	·	·	·	·	·
Cc1cccc(OC(C)C(=O)N(Cc2cccs2)C2CCS(=O)(=O)C2)c1C (stereo not drawn)	–	-15.6	–	–	–	–	–	–	–	–	RGS4-Gao HTS=69.4
CC(=O)Nc1ccc(Nc2nc(-c3ccccc3)nc3ccccc23)cc1	–	–	–	–	·	·	·	·	·	·
O=C(c1ccc2ccccc2n1)N1CCN(c2ccccc2)CC1	–	–	–	–	·	·	·	·	·	·
O=C(NCc1ccccc1)c1cc2ccccc2o1	–	–	–	–	·	·	·	·	·	·
CCc1n[nH]c(=S)n1/N=C/c1cc(Br)c(OC)cc1OC	–	–	–	–	·	·	·	·	·	·
CCOC(=O)C1CCN(c2nc3ccccc3n2CC(=O)c2ccccc2)CC1	–	–	–	–	·	·	·	·	·	·
